Experimental findings from PubChem BioAssay (EPA / NIEHS) are described below.

Structures are written as SMILES. Several values for one entry are separate records, joined by “and”; a condition that tells them apart may be missing. Equal values may be shown once. Records with an inconclusive call do not appear. Activity calls are given as the source filed them. Rule for the calls, unless noted: active = hit-call score of the fitted dose curve at least 0.9, where 1 is the maximum; inactive = score below 0.9.

Experiment [1] can be described thus: CCTE_Mundy_HCI_Cortical_Synap_Neur_Matur_NeuronCount: CCTE's Synaptogenesis and Neurite Maturation Assay in rat cortical cells for Neuron Count, Mundy Lab (AID 2284242; active = hit-call score of the fitted dose curve at least 0.9, where 1 is the maximum). A digest of the protocol: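 Rat primary cortical cells, AraC added at DIV 5, dosed with media change from DIV 7 to DIV 12. Fixed, Hoechst-stained and immunolabelled for MAP2 and synaptophysin; neuron number counted by high-content imaging, loss fitted versus DMSO.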

Read-out in experiment [2]: Collagen I, COL1A1 (gene 1277)
Description: BSK_MyoF_CollagenI: BioMAP Diversity Plus: MyoF Assay for Collagen I Biomarker Activity (AID 2284238). Conditions: primary human lung fibroblasts. Summed up: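 Human lung fibroblasts were exposed to test chemical for 24 h, then Collagen I was quantified by ELISA. Activity was fitted in the increasing direction against DMSO as the negative control and baseline.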

Read-out in experiment [3]: Collagen III, COL3A1 (gene 1281)
Description: BSK_MyoF_CollagenIII: BioMAP Diversity Plus: MyoF Assay for Collagen III Biomarker Activity (AID 2284239). Conditions: primary human lung fibroblasts. A digest of the protocol: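 Human lung fibroblasts were dosed with chemicals and, 24 hours later, collagen III was measured by ELISA. Activity was fitted in the positive direction against the DMSO negative-control baseline.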

Read-out in experiment [4]: Interleukin 17F (IL17F), IL17F (gene 112744)
Description: BSK_BT_xIL17F: BioMAP Diversity Plus: BT Assay for Interleukin 17F (IL17F) Biomarker Activity (AID 2284243). The conditions noted are these: primary human B cells with PBMC. Summed up: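 B cell/PBMC co-culture (human primary), 24 h compound exposure; sIL-17F by Luminex xMAP; gain-of-signal fit vs DMSO baseline.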

Read-out in experiment [5]: Basic fibroblast growth factor (bFGF), FGF2 (gene 2247)
Description: BSK_MyoF_bFGF: BioMAP Diversity Plus: MyoF Assay for Basic fibroblast growth factor (bFGF) Biomarker Activity (AID 2284246). The conditions noted are these: primary human lung fibroblasts. A digest of the protocol: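 Human lung fibroblast cultures were dosed and measured 24 h later in 96-well format. bFGF biomarker levels quantified by ELISA, with activity fitted in the positive direction against DMSO.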

Regarding `CCCCNS(=O)(=O)c1ccccc1`, the compound was called inactive in experiment [1].

As for `C[N+](C)(C)CCCNS(=O)(=O)C(F)(F)C(F)(F)C(F)(F)C(F)(F)C(F)(F)C(F)(F)C(F)(F)C(F)(F)F`, the AC50 (commonly the concentration giving half of the maximal activity seen) is 48.6 µM (active) and 48.1 µM (active) in experiment [2]; 48.8 µM (active) and 50.1 µM (active) in experiment [3]; 22.5 µM (active) and 21.6 µM (active) in experiment [4]; 46.9 µM (active) and 47.2 µM (active) in experiment [5].

As to `C=CC(=O)OCC(C)OCC(C)OCC(C)OC(=O)C=C` (centres undefined), the AC50 in experiment [2] is 30.4 µM (active); in experiment [3], 30.9 µM (active); in experiment [4], 7.15 µM (active); in experiment [5], 31.1 µM (active).

As to `Oc1ccc(/C=C/c2cc(O)cc(O)c2)cc1`, the result in experiment [2], in experiment [3] and in experiment [5] was inactive. The AC50 in experiment [4] was 23.9 µM (active).

Consider `Oc1c(Cl)cc(Cl)c(Cl)c1Cl`, for which the AC50 in experiment [2] was 20 µM (active); in experiment [3] it was 16.5 µM (active); in experiment [5], 20 µM (active). The outcome in experiment [4] was inactive.

As to `CCCCCCCO`, the outcome in experiment [2], in experiment [3], in experiment [4] and in experiment [5] was inactive.

On to `c1ccc2sc(SSN3CCOCC3)nc2c1`, for which the concentration at half-maximal activity (AC50) in experiment [2] is 15.5 µM (active); in experiment [3] it was 28.4 µM (active); in experiment [4] it was 19.9 µM (active); in experiment [5], 28.8 µM (active).

As to `O=C(Oc1ccccc1)c1ccccc1C(=O)Oc1ccccc1`, the outcome in experiment [2], in experiment [3], in experiment [4] and in experiment [5] was inactive.

As to `CCc1cccc(C)c1N(C(=O)CS(=O)(=O)O)C(C)COC` (centres undefined), the outcome in experiment [2], in experiment [3], in experiment [4] and in experiment [5] was inactive.

`CCN1CN(CC)CN(CC)C1`: the outcome in experiment [2], in experiment [3], in experiment [4] and in experiment [5] was inactive.

For the compound `C=CC(=O)OCCCCCCOC(=O)C=C`, the AC50 in experiment [2] was 34.4 µM (active); in experiment [3] it was 25.7 µM (active); in experiment [4], 9.47 µM (active); in experiment [5], 34.7 µM (active).

Take `CC(C)[N+](C)(CCOC(=O)C1c2ccccc2Oc2ccccc21)C(C)C`: the outcome in experiment [2], in experiment [3], in experiment [4] and in experiment [5] was inactive.

Regarding `CC(Cl)COP(=O)(OCC(C)Cl)OCC(C)Cl` (centres undefined), the result in experiment [2], in experiment [3], in experiment [4] and in experiment [5] was inactive.

For the compound `O=C(Cl)c1c(Cl)c(Cl)c(C(=O)Cl)c(Cl)c1Cl`, the result in experiment [2], in experiment [3], in experiment [4] and in experiment [5] was inactive.

With `O=C1CCCCCCCCCCC1`, the result in experiment [2], in experiment [3], in experiment [4] and in experiment [5] was inactive.

`C=CC(=O)NCOCCCC`: the result in experiment [2], in experiment [3], in experiment [4] and in experiment [5] was inactive.

Consider `Clc1cc(Cl)c(Cl)c(Cl)c1Cl`, for which the outcome in experiment [2], in experiment [3], in experiment [4] and in experiment [5] was inactive.

Take `C=CCCCCCCCCC=O`: the outcome in experiment [2], in experiment [3], in experiment [4] and in experiment [5] was inactive.

In the case of `c1ccc2c(c1)[nH]c1ccccc12`, the result in experiment [2], in experiment [3], in experiment [4] and in experiment [5] was inactive.

As for `Fc1ccc(Br)cc1`, the result in experiment [2], in experiment [3], in experiment [4] and in experiment [5] was inactive.

Turning to `CC/C=C\CCOC(=O)c1ccccc1O`, the AC50 was 31.1 µM (active) in experiment [2], 36.1 µM (active) in experiment [3], 20 µM (active) in experiment [4] and 31.3 µM (active) in experiment [5].

For `Cc1c(O)cccc1O`, the result in experiment [2], in experiment [3], in experiment [4] and in experiment [5] was inactive.

Regarding `C=CC(=O)NC(C)(C)C`, the result in experiment [2], in experiment [3], in experiment [4] and in experiment [5] was inactive.

On to `CCOC(=O)C1=NOC(c2ccccc2)(c2ccccc2)C1`, for which the result in experiment [2], in experiment [3], in experiment [4] and in experiment [5] was inactive.

As to `Nc1cccc(N)n1`, the outcome in experiment [2], in experiment [3], in experiment [4] and in experiment [5] was inactive.

`COc1ccc(C(=O)c2ccccc2)c(O)c1`: the result in experiment [2], in experiment [3], in experiment [4] and in experiment [5] was inactive.

As for `CCOC(=O)C1=NN(c2ccc(Cl)cc2Cl)C(C)(C(=O)OCC)C1` (centres undefined), the result in experiment [2], in experiment [3], in experiment [4] and in experiment [5] was inactive.

As to `C=C(C)C(=O)OCCCCCCCCCCCC`, the result in experiment [2], in experiment [3], in experiment [4] and in experiment [5] was inactive.
